Source: PubChem (Broad Institute)
Sampled rows, rich in hits. Any-hit rate of the full collection: about 4.8%.
SUMO Mot1 rescue: SUMOylation pathway inhibition by Mot1-301 growth rescue | S. cerevisiae Mot1-301 growth rescue, ATP luminescence, 38.5C; percent above DMSO median, 100 means doubled | growth rescue, % at 18.8 µM | 320,000 tested, 1% active;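 active = every valid replicate shows activation above 250% relative to neutral control wells; inactive = the rest, any valid replicate at or below 250%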;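 note: OY570 slx delta 5 strain wells were the positive control but not used for scaling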
HIF activator: HIF pathway transcriptional activation; U2OS HRE-luciferase reporter, luminescence; normalized: DMSO 0%, desferrioxamine 100%; activation, % at 7.5 µM (by protocol); 300,000 tested, 0.32% active;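 active = mean activation of at least 10% of the iron chelator positive control signal, with at least half of replicates also reaching 10%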
AI-2 QS mod: modulates the Vibrio harveyi AI-2 quorum sensing system; activity change, % at 7.5 µM; 300,000 tested, 0.4% active; Vibrio harveyi JMH597 AI-2 luminescence/OD600 ratio, 9 h; stronger effect = lower value; strain lacks LuxN and CqsS sensors; 0 = neutral-control median; AID 2094; in the data active = activity change below about -75%, passing the limit was not always enough;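 note: luminescence divided by OD600 gain over 9 h not by final OD600 alone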
ALR H2O2 inh: blocks human ALR sulfhydryl oxidase activity; P55789; purified ALR, DTT oxidation, H2O2 HRP-luminol luminescence; inhibition, % (test concentration not listed); 290,000 tested, 3.8% active; AID 485317;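 active = mean replicate inhibition above about 79%, with every replicate also reaching it, limit read from the data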
Target sequence (P55789 whole entry, looked up): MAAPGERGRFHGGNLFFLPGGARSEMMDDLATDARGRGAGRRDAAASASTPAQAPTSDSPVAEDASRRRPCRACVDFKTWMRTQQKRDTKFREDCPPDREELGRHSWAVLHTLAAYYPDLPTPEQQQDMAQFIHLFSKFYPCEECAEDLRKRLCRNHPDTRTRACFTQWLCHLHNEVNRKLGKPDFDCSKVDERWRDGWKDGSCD
JMH597 growth: retest: inhibitors of Vibrio harveyi JMH597 growth | shares compounds with AI-2 QS mod | OD600 absorbance, 9 h; lacks LuxN and CqsS sensors | growth inhibition, % at 7.5 µM | 750 tested, 1% active | AID 2726;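 active = every replicate shows growth inhibition above 50%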
BB721 const-QS lum: retest counter-screen: luminescence loss in constitutive-on quorum sensing strain BB721; 750 tested, 95% active; inhibition, % at 7.5 µM; AID 2727; shares compounds with AI-2 QS mod; Vibrio harveyi BB721 luminescence, 9 h;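 active = inhibition above about 80% in every replicate, not just on average, limit read from the data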
BB721 growth: retest: inhibitors of Vibrio harveyi BB721 growth; shares compounds with AI-2 QS mod; OD600 absorbance, 9 h; growth inhibition, % at 7.5 µM; 750 tested, 3% active; AID 2728;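 active = every replicate shows growth inhibition above 50%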
JMH597 AI-2 mod: Vibrio harveyi AI-2 signaling luminescence modulation – JMH597 strain, confirmation; inhibition, % at 7.5 µM; shares compounds with AI-2 QS mod; Vibrio harveyi JMH597 AI-2 quorum sensing luminescence, 9 h; luxN and CqsS knockout, AI-2 only; AID 2736; 750 tested, 97% active;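 active = every replicate shows more than 75% inhibition of signal versus neutral control wells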
Numbers without * were called inactive; / = no result shown.

SMILES | SUMO Mot1 rescue | HIF activator | AI-2 QS mod | ALR H2O2 inh | others
Cc1ccc(-c2nc(CS(=O)CC(=O)N3CCC4(CC3)OCCO4)c(C)o2)cc1 (stereo not given) | 2 | 0 | 1 | 99*
O=C1NC(=O)C(CCc2ccncc2)(c2ccccc2)C(=O)N1 | -9 | 0 | 9 | -4
CC1(C)C[C@H]2C=C(C=O)[C@]3(C=O)C[C@]3(C)[C@H]2C1 | 358* | -4 | 10 | -2
Cc1cc(/C=C2/C(=O)NC(=O)N(c3ccccc3)C2=O)c(C)n1-c1ccc(F)cc1 | / | -1 | 25 | 8
O=[N+]([O-])CCO | 161 | / | / | -22
Cc1c(OC(=O)N(C)C)ccc2c1O/C(=C\c1ccco1)C2=O | -14 | -51 | 4 | -1
COC(=O)C1=C(c2ccc(F)cc2F)C[C@@H]2CC[C@H]1N2C(=O)NCCOc1ccccc1Cl | -2 | / | / | -4
Cc1ccc(/C=C2/C(=O)NC(=O)N(CC3CCCO3)C2=O)s1 (stereo not given) | 6 | 0 | 21 | 97*
O=C1NC(=O)C2(Cc3ccccc3N3CCCC32)C(=O)N1 (stereo not given) | -13 | 0 | 16 | 99*
Cc1ccc2c(c1)CNc1ccccc1O2 | -1 | 0 | 22 | 88*
Cc1ccc(C[n+]2c(-c3ccc(C)cc3)cc(-c3ccc(C)cc3)cc2-c2ccc(C)cc2)cc1 | 280* | -1 | -41 | -7
Clc1ccccc1CNC1CN2CCC1CC2 (stereo not given) | -20 | 0 | 9 | 13
CCC(=NCc1cc(OC)cc(OC)c1)c1c(O)[nH]c(=O)[nH]c1=O | 1 | 66* | 13 | -5
CCCCn1c(O)c(/C=N/NC(=O)c2ccncc2)c(=O)[nH]c1=S | 6 | 0 | 10 | 99*
CO[C@H]1C=C2CCN(C)[C@H]2C2c3cc4c(cc3C(=O)O[C@@H]21)OCO4 (stereo not given in full) | -3 | / | / | -5
COP(=O)(OC)C(Nc1ccccc1)c1ccccc1 (stereo not given) | -29 | 3 | -2 | 96*
CCOC(=O)c1ccccc1NC(=O)c1c(O)[nH]c(=S)[nH]c1=O | -4 | 0 | 1 | 92*
CC/C(=N\NC(=S)Nc1ccccc1)c1c(O)[nH]c(=O)[nH]c1=O | -8 | 1 | 1 | 99*
CN1C(=O)c2ccccc2NC(=O)C1Cc1ccccc1 (stereo not given) | 13 | 0 | 26 | 98*
COc1c(C)cc(C(=O)C2CCCN(Cc3cnc(C)s3)C2)cc1C (stereo not given) | 280 | 0 | 27 | -10
COCCO[C@H]1CC[C@@]2(C)C(=CCC3C2CC[C@@]2(C)C3CC[C@]2(C)O)C1 (stereo not given in full) | -4 | / | / | -4
CCC1(c2ccc(-c3ccccc3)cc2)C(=O)NC(=O)NC1=O | -25 | 0 | -90* | / | JMH597 growth=26;BB721 const-QS lum=98*;BB721 growth=40;JMH597 AI-2 mod=98*
CC(C)c1ccc(-n2c(O)c(C=NC(CCS(C)=O)C(=O)O)c(=O)[nH]c2=S)cc1 (stereo not given) | 3 | -3 | 23 | 15
c1ccc2c(c1)Sc1ccccc1N2CC1CN2CCC1CC2 (stereo not given) | -13 | 1 | 17 | 98*
O=P(Nc1cccnc1)(Oc1ccccc1Cl)Oc1ccccc1Cl | 92 | -2 | 1 | -66
CCCNC(=O)N1[C@H]2CC[C@@H]1C(C(=O)OC)=C(c1ccc(OC)c(OC)c1)C2 | 15 | / | / | -4
N#CC1=C(N)Oc2c(c(=O)oc3ccccc23)C1c1cccnc1 (stereo not given) | -4 | 0 | 9 | 23
Oc1ccc(C[C@H]2NCCc3cc(O)c(O)cc32)cc1O | 14 | 0 | 7 | 99*
O=c1[nH]c(=O)n(-c2ccc(Cl)cc2)c(O)c1C=Nc1ccc(S(=O)(=O)Nc2nccs2)cc1 | 19 | 0 | -78* | 17
CC(=O)c1ccc(NC(=O)N2C[C@H]3C[C@@H](C2)c2cccc(=O)n2C3)cc1 | 228 | 0 | 17 | -7
